Where “and” joins values, the source holds several entries; their conditions need not be identical. Identical values can stand only once. Records with an inconclusive call do not appear. More than one record can exist for a structure, and the calls need not agree. Calls of active or inactive are those of the source. Unless noted, the call rests on the fitted dose curve; in most records, active means well fitted curve in the direction sought with a large enough effect in the repeat runs; inconclusive means weak or mixed curves; inactive means no such curve, though single readings can be large; an effect the other way counts as inactive or inconclusive.

Assay [1] in a line: qHTS assay to identify small molecule antagonists of the thyroid receptor (TR) signaling pathway - cell viability counter screen (AID 743064). Further: nearly all actives have a fitted effect of over 50% in size. The method in brief: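 In rat pituitary GH3.TRE-Luc reporter cells co-exposed to compound and 1 nM T3 for 23.5 h, cytotoxicity was assessed with CellTiter-Fluor in the same wells, read by fluorescence.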
The nature of assay [2]: qHTS assay to identify small molecule antagonists of the thyroid receptor (TR) signaling pathway (AID 743065). Further: nearly all actives have a fitted effect of over 55% in size. Further: potency means the concentration at half of the fitted maximal effect. The gist of the method:
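Antagonism measured as loss of luciferase signal in GH3 cells stably carrying a TRE-luciferase reporter, co-treated with compound and T3 (1 nM final) for 23.5 h at 37 C. Viability was read in the same well by CellTiter-Fluor.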

Assay [3] deals with thyroid hormone receptor (rat, GH3 cells). Briefly: qHTS assay to identify small molecule agonists of the thyroid receptor (TR) signaling pathway (AID 743066; calls by dose curve; further: potency means the concentration at half of the fitted maximal effect).
Assay [4] in a line: qHTS assay to identify small molecule antagonists of the estrogen receptor alpha (ER-alpha) signaling pathway - cell viability counter screen (AID 743074; calls by dose curve;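 further: HEK293 cells carrying ER-alpha-UAS-bla reporter stimulated with 17beta-estradiol; nearly all actives have a fitted effect of over 45% in size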).
Assay [5] can be described thus: qHTS assay to identify small molecule antagonists of the estrogen receptor alpha (ER-alpha) signaling pathway using the BG1 cell line - cell viability counter screen (AID 743081).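 Further: compound given together with 17beta-estradiol as the ER stimulus; series mostly up to about 70 µM; nearly all actives have a fitted effect of over 45% in size.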
Another assay has as its target Aromatase (Homo sapiens) (UniProt P11511). Briefly: qHTS assay to identify aromatase inhibitors (AID 743083). Further: series mostly up to about 70 µM; nearly all actives have a fitted effect of over 55% in size.
Assay [6] is described as follows: qHTS assay to identify aromatase inhibitors - cell viability counter screen (AID 743084).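 Further: cells stimulated with testosterone during compound exposure; nearly all actives have a fitted effect of over 55% in size.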
Assay [7] addresses Aryl hydrocarbon receptor (Homo sapiens) (UniProt P35869). In words: qHTS assay to identify small molecule that activate the aryl hydrocarbon receptor (AhR) signaling pathway (AID 743085). Further: nearly all actives have a fitted effect of over 15% in size. Further: potency means the concentration at half of the fitted maximal effect.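 On activation: HG2L7.5c1 human HepG2 liver cells with stably integrated DRE-driven firefly reporter; series mostly up to about 70 µM.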 The gist of the method: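 AhR agonist activity is inferred from enhanced light output of a DRE-controlled firefly luciferase reporter in HepG2 cells, measured with ONE-Glo following 24 h treatment at 37C.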

Assay [8] can be described thus: qHTS assay to identify small molecule that activate the aryl hydrocarbon receptor (AhR) signaling pathway - cell viability counter screen (AID 743086).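 Further: HepG2 liver cells carrying the AhR DRE luciferase reporter; series mostly up to about 70 µM; nearly all actives have a fitted effect of over 45% in size.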 The method in brief:
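Cytotoxicity counter screen: CellTiter-Fluor signal (30 min, 37 C) in 4000 HepG2 cells/well carrying the DRE-luciferase reporter, following 24 h compound exposure at 37 C.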

Assay [9] addresses Peroxisome proliferator-activated receptor gamma (Homo sapiens) (UniProt P37231). In words: qHTS assay to identify small molecule agonists of the peroxisome proliferator-activated receptor gamma (PPARg) signaling pathway (AID 743094; active means well fitted activation curve with a large enough effect in the signal ratio in the repeat runs, not every such curve was filed as active; the % refers to the signal ratio). The gist of the method:
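Cell-based bla reporter, HEK293H background, PPARg-driven UAS. Pre-incubation 5 h, 37C, 5% CO2. Compound 17 h, 37C. Substrate 1 h RT; fluorescence.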

Assay [10] in a line: qHTS assay to identify small molecule antagonists of the peroxisome proliferator-activated receptor gamma (PPARg) signaling pathway - cell viability counter screen (AID 743194). Further: nearly all actives have a fitted effect of over 55% in size. The method in brief: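 Viability was measured as CellTiter-Glo luminescence in GeneBLAzer PPARg UAS-bla HEK293H cells. These cells had been exposed 17 h at 37 C to compounds together with rosiglitazone at 50 nM final, with the beta-lactamase readout taken in the same wells.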

Assay [11] can be described thus: qHTS assay for small molecule agonists of the antioxidant response element (ARE) signaling pathway (AID 743202; active means well fitted activation curve with a large enough effect in the signal ratio in the repeat runs, not every such curve was filed as active; the % refers to the signal ratio; further: potency means the concentration at half of the fitted maximal effect). The gist of the method: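 After 16 hours of compound treatment at 37 C, HepG2 cells with a stably integrated ARE-driven beta-lactamase reporter were loaded 2 hours at room temperature with LiveBLAzer B/G FRET substrate and fluorescence intensity measured.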

A short description of assay [12]: qHTS assay for small molecule agonists of the antioxidant response element (ARE) signaling pathway - cell viability counter screen (AID 743203; calls by dose curve; further: nearly all actives have a fitted effect of over 55% in size). The method in brief:
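Measured in the same wells as the beta-lactamase ARE reporter, this read-out is CellTiter-Glo luminescence from HepG2 ARE-bla cells given compounds for 16 hrs.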

Assay [13] in a line: qHTS assay for small molecule activators of the heat shock response signaling pathway - cell viability counter screen (AID 743209). Further: nearly all actives have a fitted effect of over 50% in size. The gist of the method: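 Same-well multiplex: after 2.5 h room-temperature incubation with LiveBLAzer B/G substrate and fluorescence reading, CellTiter-Glo reagent was added to HSE-bla HeLa cells that had received compound for 5 h at 37 C; luminescence read after 30 min.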

Assay [14] in a line: qHTS assay for small molecule activators of the heat shock response signaling pathway (AID 743210; active means well fitted activation curve with a large enough effect in the signal ratio in the repeat runs, with a control signal flat, not every such curve was filed as active; the % refers to the signal ratio; further: series mostly up to about 63 µM). The method in brief: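 Compound exposure lasted 5 h at 37 C in HeLa cells carrying a heat-shock-element-driven beta-lactamase reporter. Read-out: fluorescence intensity after 2.5 h room-temperature loading with LiveBLAzer B/G FRET substrate.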
The target of assay [15] is Estrogen receptor (Homo sapiens) (UniProt P03372). In words: qHTS assay to identify small molecule agonists of the estrogen receptor alpha (ER-alpha) signaling pathway (AID 743075; calls by dose curve;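 further: HEK293 GripTite cells with ER-alpha and UAS-driven beta-lactamase reporter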).
The target is the same in assay [16]. In words: qHTS assay to identify small molecule agonists of the estrogen receptor alpha (ER-alpha) signaling pathway using the BG1 cell line (AID 743079). Further: nearly all actives have a fitted effect of over 20% in size. Further: potency means the concentration at half of the fitted maximal effect.
For assay [17], the target named is Peroxisome proliferator-activated receptor gamma (Homo sapiens) (UniProt P37231). Briefly: qHTS assay to identify small molecule antagonists of the peroxisome proliferator-activated receptor gamma (PPARg) signaling pathway (AID 743191; calls by dose curve; further: series mostly up to about 63 µM; nearly all actives have a fitted effect of over 30% in size). The gist of the method: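 Beta-lactamase reporter under UAS control in HEK293H PPARg-bla cells; compound treatment 17 h at 37C. Read-out: fluorescence intensity after 1 h room-temperature incubation with LiveBLAzer B/G FRET substrate.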

Assay [18] addresses Estrogen receptor (Homo sapiens) (UniProt P03372). In words: qHTS assay to identify small molecule antagonists of the estrogen receptor alpha (ER-alpha) signaling pathway (AID 743069; active means well fitted curve in the direction sought with a large enough effect in the signal ratio in the repeat runs, not every such curve was filed as active; the % refers to the signal ratio). The method in brief: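 Antagonist mode: compounds in DMSO were co-added with 17beta-estradiol to ER-alpha-bla HEK293 cells (2% charcoal-stripped serum) and left 18 h at 37C. Reporter inhibition was measured as FRET fluorescence after 2 h LiveBLAzer substrate at room temperature.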

Assay [19] can be described thus: qHTS assay to identify small molecule antagonists of the estrogen receptor alpha (ER-alpha) signaling pathway using the BG1 cell line (AID 743080; calls by dose curve;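 further: BG1 cells stimulated with 17beta-estradiol alongside compound; nearly all actives have a fitted effect of over 25% in size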; further: potency means the concentration at half of the fitted maximal effect). The gist of the method:
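BG1Luc4E2, endogenous ER-alpha, 4xERE-luc; 5 d charcoal-stripped FBS, phenol red free; 24 h plating; cpd + 17beta-estradiol 21.5 h, 37 C/5% CO2; CellTiter-Fluor viability 30 min, then ONE-Glo luciferase 30 min RT.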

Peroxisome proliferator-activated receptor gamma (Homo sapiens), sequence (P37231 whole entry, looked up): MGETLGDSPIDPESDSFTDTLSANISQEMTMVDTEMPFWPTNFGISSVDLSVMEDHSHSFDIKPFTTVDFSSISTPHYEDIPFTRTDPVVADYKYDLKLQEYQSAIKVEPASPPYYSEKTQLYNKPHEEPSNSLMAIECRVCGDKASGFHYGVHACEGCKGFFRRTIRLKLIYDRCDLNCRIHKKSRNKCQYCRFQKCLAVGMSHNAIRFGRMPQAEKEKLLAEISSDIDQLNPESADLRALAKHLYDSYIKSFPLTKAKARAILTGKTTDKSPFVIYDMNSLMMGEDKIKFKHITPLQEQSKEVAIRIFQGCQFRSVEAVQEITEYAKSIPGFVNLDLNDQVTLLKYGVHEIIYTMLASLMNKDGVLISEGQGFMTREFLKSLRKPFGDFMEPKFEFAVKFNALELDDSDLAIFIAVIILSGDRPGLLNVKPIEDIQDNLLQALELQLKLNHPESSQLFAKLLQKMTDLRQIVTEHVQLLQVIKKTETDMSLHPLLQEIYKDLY
Estrogen receptor (Homo sapiens), sequence (P03372 whole entry, looked up): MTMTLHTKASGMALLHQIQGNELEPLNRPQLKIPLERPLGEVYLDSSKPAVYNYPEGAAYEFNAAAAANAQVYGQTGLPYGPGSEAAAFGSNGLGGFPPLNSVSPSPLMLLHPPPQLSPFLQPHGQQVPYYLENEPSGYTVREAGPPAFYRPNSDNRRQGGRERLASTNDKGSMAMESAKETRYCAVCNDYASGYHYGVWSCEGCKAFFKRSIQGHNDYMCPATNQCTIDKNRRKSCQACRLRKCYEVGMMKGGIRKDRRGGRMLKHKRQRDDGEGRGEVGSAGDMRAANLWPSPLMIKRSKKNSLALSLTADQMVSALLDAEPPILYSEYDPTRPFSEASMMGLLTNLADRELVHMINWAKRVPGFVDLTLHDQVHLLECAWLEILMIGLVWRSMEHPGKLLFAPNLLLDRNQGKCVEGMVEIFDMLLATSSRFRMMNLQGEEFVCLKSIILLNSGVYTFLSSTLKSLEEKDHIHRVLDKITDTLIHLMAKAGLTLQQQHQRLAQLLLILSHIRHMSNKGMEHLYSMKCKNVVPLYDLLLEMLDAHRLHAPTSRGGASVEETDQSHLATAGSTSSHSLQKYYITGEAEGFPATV
Aromatase (Homo sapiens), sequence (P11511 whole entry, looked up): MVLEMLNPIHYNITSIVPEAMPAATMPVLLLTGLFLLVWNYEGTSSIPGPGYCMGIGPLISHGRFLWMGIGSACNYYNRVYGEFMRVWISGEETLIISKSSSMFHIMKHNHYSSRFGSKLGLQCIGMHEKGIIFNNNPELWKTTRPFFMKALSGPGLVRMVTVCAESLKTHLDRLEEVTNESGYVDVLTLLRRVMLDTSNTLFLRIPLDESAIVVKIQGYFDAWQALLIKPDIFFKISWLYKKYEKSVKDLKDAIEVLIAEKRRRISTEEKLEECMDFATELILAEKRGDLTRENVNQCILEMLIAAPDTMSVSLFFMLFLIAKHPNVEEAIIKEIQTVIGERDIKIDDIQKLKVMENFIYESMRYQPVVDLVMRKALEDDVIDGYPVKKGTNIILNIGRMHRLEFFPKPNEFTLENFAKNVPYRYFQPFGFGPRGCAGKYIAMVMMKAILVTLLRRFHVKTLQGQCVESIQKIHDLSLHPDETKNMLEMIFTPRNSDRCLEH
Aryl hydrocarbon receptor (Homo sapiens), sequence (P35869 whole entry, looked up): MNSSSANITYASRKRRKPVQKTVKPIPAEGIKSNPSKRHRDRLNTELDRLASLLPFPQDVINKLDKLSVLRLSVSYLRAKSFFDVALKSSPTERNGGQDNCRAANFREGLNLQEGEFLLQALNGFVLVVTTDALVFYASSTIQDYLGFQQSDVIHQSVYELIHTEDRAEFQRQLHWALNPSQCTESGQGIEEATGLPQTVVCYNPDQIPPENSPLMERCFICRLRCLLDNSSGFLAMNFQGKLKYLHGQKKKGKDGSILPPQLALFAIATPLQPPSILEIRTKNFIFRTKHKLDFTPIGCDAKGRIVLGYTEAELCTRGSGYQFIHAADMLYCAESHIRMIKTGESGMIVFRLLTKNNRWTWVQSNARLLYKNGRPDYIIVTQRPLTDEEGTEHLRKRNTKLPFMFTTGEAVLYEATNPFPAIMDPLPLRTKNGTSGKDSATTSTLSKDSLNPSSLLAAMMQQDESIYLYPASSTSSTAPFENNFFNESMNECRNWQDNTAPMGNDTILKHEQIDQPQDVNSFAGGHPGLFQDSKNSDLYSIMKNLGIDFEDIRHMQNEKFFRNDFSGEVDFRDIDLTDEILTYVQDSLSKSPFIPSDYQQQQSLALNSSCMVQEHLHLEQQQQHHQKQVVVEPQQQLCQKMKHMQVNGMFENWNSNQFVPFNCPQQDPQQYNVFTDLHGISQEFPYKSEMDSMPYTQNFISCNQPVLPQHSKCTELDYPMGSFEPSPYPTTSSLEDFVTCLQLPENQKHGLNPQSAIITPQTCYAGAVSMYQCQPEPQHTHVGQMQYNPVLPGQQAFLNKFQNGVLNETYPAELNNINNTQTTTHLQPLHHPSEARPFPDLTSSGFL

On to `N[C@@H](Cc1cc(I)c(Oc2cc(I)c(O)c(I)c2)c(I)c1)C(=O)O`, for which the Potency entry (in assay [1]; in assay [2]; in [5]; with Aromatase (Homo sapiens); in [6]; in [11]) was “inactive” each time. In addition, the Potency result in assay [14] was “inactive”. In addition, the Potency in assay [3] is 8.4 nM (active) and 10.9 nM (active); in [7] it was 13.8 µM (active). For the same molecule, the result in assay [4], in assay [8], in [9], in assay [10], in [12] and in assay [13] was inactive.
`CC(=O)OCC(=O)[C@@]12N=C(C)O[C@@H]1C[C@H]1[C@@H]3CCC4=CC(=O)C=C[C@]4(C)[C@H]3[C@@H](O)C[C@@]12C`: the Potency entry (in [1]; in assay [2]; in assay [3]; in assay [15]; in assay [5]; with Aromatase (Homo sapiens)) was “inactive” each time. The Potency entry in [6] and in [14] was “inactive” throughout. The outcome in [4], in [8], in [9], in assay [17] and in [12] was inactive. Besides, in [16], the Potency was 16.8 µM (active).
For the molecule `CC1=CCC2CC1C2(C)C` (centres undefined), the Potency entry in assay [1], in assay [2], in [3], in [18], in [15] and in assay [16] was “inactive” each time. For the same molecule, the Potency entry (in assay [19]; in [5]; with Aromatase (Homo sapiens); in assay [6]; in assay [11]; in assay [14]) was “inactive” each time. Also, the molecule was classed as inactive in assay [4], in assay [8], in assay [9], in assay [10] and in [12].
In the case of `O=c1[nH]nnc2ccccc12`, the Potency entry (in [1]; in [2]; in assay [3]; in assay [5]; in the assay with Aromatase (Homo sapiens); in assay [6]) was “inactive” in each case. Besides, the Potency entry in [7], in assay [11] and in [14] was “inactive” each time. The molecule was called inactive in assay [4], in assay [8], in assay [9], in assay [17] and in [12].
Consider `O=C(O)CCCCCCCCCCC(=O)O`, for which the Potency entry in assay [1], in assay [2], in assay [3], in assay [18], in assay [15] and in assay [19] was “inactive” in each case. The Potency entry (in assay [5]; in the assay with Aromatase (Homo sapiens); in assay [6]; in [7]; in assay [11]; in [14]) was “inactive” throughout. In addition, the molecule was classed as inactive in assay [4], in assay [8], in assay [12] and in assay [13]. The Potency entry in assay [16] is “inactive and 61.1 µM (active)”.
In the case of `CC(O)COCC(C)O` (centres undefined), the Potency result in assay [1], in assay [2], in assay [3], in assay [18], in assay [15] and in [16] was “inactive” in each case. The Potency entry (in assay [19]; in [5]; with Aromatase (Homo sapiens); in [6]; in assay [7]; in assay [11]) was “inactive” throughout. Also, in [14], the Potency result is “inactive”. In addition, the molecule was classed as inactive in [8], in assay [9], in assay [17], in assay [10], in assay [12] and in assay [13].
In the case of `c1ccc(OCCOc2ccccc2)cc1`, the Potency entry in [1], in assay [2], in [3], in assay [18], in [15] and in assay [5] was “inactive” each time. For the same molecule, the Potency entry (with Aromatase (Homo sapiens); in [6]; in assay [11]; in [14]) was “inactive” each time. For the same molecule, the outcome in [4], in assay [8], in assay [9], in assay [17], in assay [10] and in [12] was inactive. For the same molecule, in assay [13], the molecule was classed as inactive. In assay [16], the Potency was 61.1 µM (active) and 54.5 µM (active).
On to `C=C(C)C(=O)Nc1ccc(Cl)c(Cl)c1`, for which the Potency entry in [1], in [3], in [18], in [15], in [16] and in assay [5] was “inactive” in each case. In addition, the Potency entry (in the assay with Aromatase (Homo sapiens); in assay [6]; in assay [14]) was “inactive” throughout. Also, the Potency in assay [2] was 49.1 µM (active) and 54.3 µM (active); in assay [19], 69.3 µM (active) and 68.3 µM (active); in assay [7], 69.3 µM (active) and 54.3 µM (active); in assay [11], 19.5 µM (active) and 27.2 µM (active). The molecule was classed as inactive in [4] and in assay [12].
